± gives the standard deviation of the averaged measurements. Over roughly 33,000 sequences, “E-score (rank enrichment, -0.5 to 0.5)” has its median near -0.0028; the highest 2% begin near 0.23. The sample as a whole holds a higher share of the highest values than the screen did.
Each sequence was assayed on 2Sb-muMax20 (muMax20 with two 1,3-bis(methyl)benzene Cys staples, A13C/A17C and Q88C/A92C, C-terminal Lys) (assay: PBM 8-mer E-score (E-score (rank enrichment, -0.5 to 0.5)); higher = stronger preferential binding).
Experimental: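 Protein binding microarray (universal PBM chip covering all 10-mers in fixed probe flanks) with chemically synthesized human Max(13-93) bHLH-LZ analogs (not full-length Max) bearing noncanonical residues (hArg, Tha, Aib, Nle at 65) and aromatic Cys staples. Read-out per 8-mer (and its reverse complement): E-score (rank-based enrichment, -0.5 to 0.5) and Z-score of median probe intensity.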

Sequence	PBM 8-mer E-score
CAACCGGG	-0.22 ± 0.053
ATAACCTG	0.113 ± 0.024
CTGTAGAA	0.0722 ± 0.0078
AACCGTAT	-0.0505 ± 0.036
CCACTTAA	0.0781 ± 0.04
TATATCCA	0.157 ± 0.048
GACGTGTA	-0.0568 ± 0.059
GTTCCGTA	-0.187 ± 0.024
AATGTATA	0.269 ± 0.02
ATTGGGGA	0.244 ± 0.0088
ACTAGTAA	0.231 ± 0.036
ACGATCTG	-0.0575 ± 0.048
AGTCTGAC	-0.0779 ± 0.015
CTGTAACA	-0.00643 ± 0.026
AGGTGCAG	-0.176 ± 0.029
CACATGTC	-0.0158 ± 0.02
TCCCACCA	-0.0255 ± 0.1
AGCGCAAC	-0.0193 ± 0.035
ACGGAGAA	0.18 ± 0.029
CAATCACG	0.231 ± 0.021
TGTTTCAA	0.13 ± 0.063
AGCCGCGG	-0.23908 ± 0.00016
GTGTACAA	0.216 ± 0.039
GGCGGGGA	0.403 ± 0.025
GGCTTCGA	-0.0528 ± 0.016

Sequence	PBM 8-mer E-score
ATGCATAA	0.213 ± 0.023
CACGCGTG	0.303 ± 0.039
ATGAGGGA	0.191 ± 0.062
ATGGGGCC	-0.148 ± 0.097
CAGTTTGA	-0.0513 ± 0.03
GCTCTGCA	-0.0815 ± 0.037
AATATTAG	0.178 ± 0.0068
GACTGAGC	-0.267 ± 0.057
AACACGTA	0.112 ± 0.046
ACAAAATA	0.193 ± 0.13
TATCATGA	0.278 ± 0.02
GGATGGCA	0.267 ± 0.059
GACTGTCC	-0.111 ± 0.073
ATCGGCCC	0.0612 ± 0.096
TGGGTACA	-0.0341 ± 0.055
TAACTAGA	0.238 ± 0.031
GATGGCAC	0.03519 ± 8.5e-05
GATACGTA	0.081 ± 0.0043
CTATTAGA	-0.0815 ± 0.044
TAGCTTCA	0.122 ± 0.05
GATATTAC	0.187 ± 0.088
GACCCACA	0.0373 ± 0.043
ACATATCG	0.0421 ± 0.053
GACAGGAC	-0.0924 ± 0.0031
TCACGTAA	-0.031 ± 0.021

Sequence	PBM 8-mer E-score
ACCTATCG	0.13 ± 0.048
ATTTTCCC	0.17 ± 0.024
AGACTAGG	-0.0528 ± 0.031
AAGTTGAA	0.0152 ± 0.0042
GACATACC	-0.168 ± 0.044
CCCAAATA	0.24 ± 0.02
CGTGGGCA	0.00349 ± 0.003
GGTATCTA	0.0221 ± 0.013
CTGGGGGC	-0.289 ± 0.044
CTATCAAG	0.0675 ± 0.11
CAAGTGTA	0.231 ± 0.042
GACTATTA	-0.0384 ± 0.062
AGCCTTCA	0.149 ± 0.085
GAAATCAC	0.0559 ± 0.039
CTATCCCC	0.121 ± 0.0091
AAATAGGG	0.286 ± 0.0043
TATTGGAA	0.0585 ± 0.0063
TACGTGAA	0.0248 ± 0.06
CAGAGAGA	-0.0625 ± 0.011
CTACTTTA	-0.0218 ± 0.0086
GAATACAA	0.164 ± 0.0018
GCCTAACA	0.0954 ± 0.1
ACACACAA	0.0979 ± 0.013
CTTAGTAC	0.0932 ± 0.025
CGCGCACG	0.0273 ± 0.007

Sequence	PBM 8-mer E-score
TCCTACGA	-0.0774 ± 0.011
ATCCCCAG	0.0369 ± 0.07
CGCTGTTC	-0.0947 ± 0.036
ACAACCAG	0.144 ± 0.037
AATTAGCC	-0.107 ± 0.095
CCTCATTA	0.251 ± 0.052
TAGCCCAA	0.0876 ± 0.027
CAGTTGAA	0.0124 ± 0.054
AAATTGGG	0.211 ± 0.011
CAATAGAC	0.109 ± 0.022
ATGAAAAC	0.0577 ± 0.019
GCACACAA	0.233 ± 0.012
CTATGAAA	0.122 ± 0.039
AGCGTGCC	-0.0325 ± 0.041
AGTGGTAT	0.0204 ± 0.062
TGCATGCA	0.132 ± 0.01
TCCCCCAA	-0.179 ± 0.0084
AACTTGGG	0.304 ± 0.015
CAACCTTG	-0.0156 ± 0.0055
ACCGGGAT	-0.253 ± 0.025
GAAGTTTA	-0.0783 ± 0.12
ATAATTAC	0.276 ± 0.0099
GCCACCGA	-0.191 ± 0.0059
CCAACGCC	-0.0186 ± 0.026
CTCATGTA	0.0268 ± 0.039

Sequence	PBM 8-mer E-score
GTATACAC	0.0536 ± 0.025
GCCCCATA	0.356 ± 0.039
ATATCTTC	0.249 ± 0.029
CAGAATTA	-0.00473 ± 0.0023
CTAATTGA	0.053 ± 0.057
AGAATTGG	0.092 ± 0.037
AAATATGA	0.247 ± 0.032
CGGACTCA	-0.147 ± 0.028
CACATGTG	0.395 ± 0.00083
CGCCCCCA	-0.0972 ± 0.11
CACCTATA	0.232 ± 0.056
GCGGAAGA	-0.0695 ± 0.055
AGGGATTA	-0.0189 ± 0.016
TATAATCA	0.263 ± 0.0093
GGCCAAAC	-0.0918 ± 0.032
CTTTTGTA	0.136 ± 0.035
TAGACAAA	0.053 ± 0.034
ACACCCAC	0.2 ± 0.028
AAAGGGGA	0.101 ± 0.002
TTATTGAA	0.3 ± 0.015
GGTTCGCA	-0.146 ± 0.0032
CAGCTGAA	-0.0746 ± 0.0082
GCCGTGTA	0.0129 ± 0.059
CTAGTAAA	0.11 ± 0.069
CACTATTA	0.133 ± 0.036

Sequence	PBM 8-mer E-score
CAGGAGTC	-0.0911 ± 0.039
ACATGTAG	0.275 ± 0.021
ACATGAAA	0.0717 ± 0.024
AAGTATGA	0.139 ± 0.069
CATACAGA	-0.0476 ± 0.0072
GCATAATA	0.195 ± 0.083
TAACATAA	0.217 ± 0.058
CTCCCCAC	0.292 ± 0.041
AAATTATG	0.168 ± 0.0019
ATCTTAAA	0.0723 ± 0.05
GACCCATA	0.23906 ± 6.4e-05
CTTAATGA	0.0296 ± 0.046
CTTAGCTA	-0.0391 ± 0.023
CGAACAAG	-0.08043 ± 0.00071
ATTGTGTC	0.0993 ± 0.063
ACTGGCAC	-0.112 ± 0.0073
ACTTGCGG	-0.169 ± 0.047
GCCACCCC	0.0125 ± 0.1
AGTATATG	0.153 ± 0.051
ATCATAAG	0.217 ± 0.062
CATTAGCC	-0.0287 ± 0.08
CCTTTTTC	0.0688 ± 0.1
ATACACAC	0.0901 ± 0.038
AACAAAAA	0.0552 ± 0.028
CAAATACA	0.23 ± 0.0088

Sequence	PBM 8-mer E-score
CGGGGGAA	-0.121 ± 0.028
ATATATCC	0.24 ± 0.015
ACAACAAG	0.259 ± 0.0048
AACAAGAT	0.136 ± 0.05
AGCCTATG	-0.168 ± 0.032
ACTTACTA	0.258 ± 0.042
CCGTGATA	-0.132 ± 0.043
CTATAAGA	0.0167 ± 0.02
ACTTCACA	0.0282 ± 0.023
ATCCCCTC	0.2637 ± 0.0019
ACCCAAAT	0.277 ± 0.028
ATCGTAAA	0.0946 ± 0.014
TTATATAA	0.241 ± 0.086
ATAGATAG	0.204 ± 0.051
CAGGGGCA	0.0503 ± 0.027
ATAGTAAT	0.0828 ± 0.014
CACGAGGA	-0.017 ± 0.031
GCATGTTA	0.165 ± 0.072
CTATACTA	0.169 ± 0.015
ACATATAT	0.255 ± 0.024
ATACAAGA	-0.044 ± 0.011
CGTGGAGA	0.0751 ± 0.065

From the supplement of paper PMC12636033
